High-throughput results as filed in PubChem BioAssay.
USP8 block: human USP8 deubiquitinase inhibition; hit rate 4.2% among 47,000; inhibition, % at 20 µM; purified USP8, Ub-rhodamine cleavage fluorescence, 30 min; P40818
USP30 inh: human USP30 deubiquitinase inhibition; Q70CQ3; purified USP30, Ub-rhodamine cleavage fluorescence; inhibition, % at 25 µM; hit rate 5.3% among 47,000
Target sequence (Q70CQ3 whole entry, looked up): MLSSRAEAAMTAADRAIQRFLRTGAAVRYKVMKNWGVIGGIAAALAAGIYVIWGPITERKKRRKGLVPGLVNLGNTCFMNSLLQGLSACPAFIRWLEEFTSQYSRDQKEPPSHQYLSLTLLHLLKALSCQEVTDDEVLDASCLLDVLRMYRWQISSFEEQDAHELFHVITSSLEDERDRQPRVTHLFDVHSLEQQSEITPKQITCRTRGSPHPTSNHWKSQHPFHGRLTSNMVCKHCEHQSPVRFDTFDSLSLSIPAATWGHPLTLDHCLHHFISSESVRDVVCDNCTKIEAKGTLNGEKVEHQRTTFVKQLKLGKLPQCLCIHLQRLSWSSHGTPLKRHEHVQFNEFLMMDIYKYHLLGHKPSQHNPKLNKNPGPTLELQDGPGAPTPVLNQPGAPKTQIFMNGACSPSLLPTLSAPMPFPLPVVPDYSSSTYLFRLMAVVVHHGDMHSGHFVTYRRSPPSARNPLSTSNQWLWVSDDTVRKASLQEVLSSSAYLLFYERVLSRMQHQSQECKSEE
USP17 inh: inhibitors of human USP17 deubiquitinase; purified USP17, Ub-rhodamine cleavage fluorescence, 3 h; inhibition, % at 50 µM; hit rate 6.5% among 47,000; A8MUK1
Hits are given with their value; i = inactive; nt = no result given. This is a sample that favours compounds with a hit; in the whole collection about 12% have one here. Cut-off read from the data, not from the text of the source: active = inhibition above about 30%; inactive = the rest.

SMILES | USP8 block | USP30 inh | USP17 inh
COc1ccc(OC)c(-c2csc(N(CCc3ccccc3)C(=O)C3CC3)n2)c1 | i | nt | i
CC(=O)Nc1ccc(NC(=O)C(C)Nc2ccc(Oc3ccccc3)cc2)cc1 (stereo unspecified) | 61 | i | i
O=C(Nc1ccc(F)cc1)c1cccc(-n2cnnn2)c1 | i | i | i
Cc1cccc2nc(C(=O)N3CC(C(=O)N4CCOCC4)Oc4ccccc43)cn12 (stereo unspecified) | i | i | i
O=C(CCc1nc(CSc2n[nH]c(-c3ccccc3)n2)no1)Nc1ccc(F)cc1F | i | i | i
O=C(Nc1ccc(Br)cc1)C1Cc2ccccc2CN1C(=O)c1ccccc1 (stereo unspecified) | i | i | i
O=c1c(NCc2ccccc2Cl)nccn1Cc1ccc(F)cc1 | i | 30.3 | i
Cn1c(=O)[nH]c(=O)c2c1nc(N1CCN(C(c3ccccc3)c3ccccc3)CC1)n2CCSc1ncccn1 | i | 30 | i
Cc1cc(=O)n(CC(=O)Nc2ccc(F)cc2)c(Nc2ccc(F)cc2)n1 | i | i | i
Cc1nc2cc(N3CC(C(=O)Nc4ccc(F)cc4C)CC3=O)ccc2o1 (stereo unspecified) | i | 75.7 | 62.8
Cc1cccc(-n2c(=O)[nH]c3c(C(N)=O)nc(-c4ccccn4)nc32)c1 | i | i | i
COc1cccc(CNC(=O)CCc2nnc3c(=O)n(-c4cccc(F)c4)ccn23)c1 | i | i | i
COc1ccc(C(=O)Nc2ccccc2C(=O)NC(Cc2ccc(O)cc2)C(=O)NNC(=O)c2ccccc2Cl)cc1 (stereo unspecified) | 59.2 | 69.4 | 81.8
Cc1cc(C)c(NC(=O)CSc2nc3nccnc3c(=O)n2Cc2ccccc2Cl)c(C)c1 | i | i | 49
CC(C)(C)OC(=O)N1CSC[C@@H]1C(=O)N1CCC(C(=O)N[C@@H](CC(N)=O)C(=O)O)(c2ccccc2)CC1 | i | i | i
Fc1ccc(N2CCN(c3ncnc4nc[nH]c34)CC2)cc1 | i | i | i
Cn1cc(C(=O)N[C@@H]2C[C@H](O)[C@@H](N3CCc4ccccc4C3)[C@@H]2O)cn1 | i | i | i
Cc1cccc(OCC(=O)Nc2cc(F)c3nc(N4CCOCC4)ccc3c2)c1 | 60.5 | i | i
Cc1cc(NC(=O)CNc2ccccc2F)no1 | i | i | i
COc1ccccc1-n1cnc2cc(C(=O)NCCN3CCOCC3)ccc21 | i | i | i
COc1ccc(CCn2c(-c3ccccc3)nc3c(c(=O)c4ccccc4n3C)c2=O)cc1OC | i | i | i
CCC(=O)Oc1ccc(/C=C(\C#N)c2nnc3n2CCCCC3)cc1 | i | i | i
N#Cc1cccc(C(=O)N2C3CCC(O)(CC3)C2CN2CCOCC2)c1 (stereo unspecified) | i | i | i
CC(=O)N1CCN(c2cc(-c3noc([C@@H]4CCCN4C(C)C)n3)ccn2)CC1 | i | i | i
CCOc1ccc2nc(-n3nc(C)c4c3NC(=O)CC4c3cc(C)sc3C)sc2c1 (stereo unspecified) | i | 36.0 | i
SMILES | USP8 block | USP30 inh | USP17 inh
Cc1cccc(C)c1NC(=O)Cn1cc(-c2ccccc2)c2ncn(C3CC3)c(=O)c21 | i | i | i
Cc1ccc(CNC(=O)CCCc2nnc3c(=O)n(-c4cccc(F)c4)ccn23)cc1 | 36 | i | i
CCn1c(CSc2nnc(C3CC3)n2Cc2ccccc2)nc2cc(S(=O)(=O)N(C)C)ccc21 | i | i | i
O=C(COc1ccc2ccccc2c1)Nc1cccc2ccccc12 | 36 | 46 | 65
Cc1cc2c3c([nH]c2cc1S(=O)(=O)NCCc1ccccc1)CC(C)(C)CC3=O | i | i | i
Cc1ccc(C2CC(=O)Nc3c2c(C)nn3-c2ccc3nnc(C)n3n2)cc1 (stereo unspecified) | i | 35 | i
COc1ccc(C(CNC(=O)COc2cccc(Cl)c2)N2CCCC2)cc1 (stereo unspecified) | i | i | i
COc1cc(-c2c(NC(=O)c3ccc([N+](=O)[O-])cc3)n(C)c3ccccc3c2=O)cc(OC)c1OC | i | 31 | i
Cc1ccc(NC(=O)c2cc3c(CO)cnc(C)c3oc2=Nc2ccccc2)cc1 | i | i | i
CSc1ncccc1C(=O)Nc1ccnn1Cc1ccccc1 | i | i | i
CCOc1ccc(CN2CCc3nc4cc(-c5ccoc5C)[nH]n4c(=O)c3C2)cc1 | i | i | i
CC(C)(C)c1cc(C(=O)N2CCOCC2CCc2cnccn2)n[nH]1 (stereo unspecified) | i | nt | i
CC(=O)Nc1cc(-c2cccnc2)cn2c(-c3ccc(S(C)(=O)=O)cc3)cnc12 | i | i | i
Cc1nc2c(-c3ccccc3)noc2c(=O)n1CC(=O)O | i | 31.2 | i
Cc1cccc(NC(=O)COc2cccc(-n3cnnn3)c2)c1C | i | i | i
Cc1ccc(Nc2nc(Nc3ccc(F)cc3)nc3nccnc23)cc1C | i | i | i
CC(Cc1ccco1)NC(=O)c1cccc(NC(=O)c2nnc(C3CC3)s2)c1 (stereo unspecified) | i | i | 31.3
O=S(=O)(c1ccc(-c2ccc(Cl)cc2Cl)cc1)C1CCNCC1 | i | 45 | i
CC1Cc2nc3ccccc3n2CCN1C(=O)c1cccc(N(C)C)c1 (stereo unspecified) | i | i | i
Cc1ccc2oc3c(c(=O)c2c1)C(c1cccc(OCc2ccccc2)c1)N(c1cc(C)on1)C3=O (stereo unspecified) | i | i | i
O=C(Cn1cc(C(=O)c2ccc(F)cc2)c(=O)c2ccccc21)Nc1ccc2c(c1)OCO2 | 71 | 42 | i
CC1(C)c2ccc3c(c2C(=O)C2OC21)C(O)OC3=O (stereo unspecified) | i | i | i
Cc1cnc(NC(=O)CNC(=O)c2ccccc2F)s1 | i | i | i
Cc1c(C)n(Cc2ccncc2)c2ncnc(NCC(C)C)c12 | i | i | i
O=C(CSc1ncnc2c1nnn2Cc1ccc(F)cc1)N1CCOCC1 | i | i | i
SMILES | USP8 block | USP30 inh | USP17 inh
COc1ccccc1/C=C(\C(=O)N1CCN(c2ccccc2F)CC1)c1ccccc1 | i | i | i
COc1ccc2ccccc2c1S(=O)N1CCN(Cc2ccccc2)CC1 (stereo unspecified) | i | i | i
CC(C)CN1C[C@@]23CN(C(=O)NC4CCCC4)C[C@@H](C[C@@H]2S1(=O)=O)O3 | i | i | i
CC(Oc1ccccc1)C(=O)N1CCC(Cc2ccccc2)CC1 (stereo unspecified) | i | i | i
Cc1sc(NC(=O)c2ccc(S(=O)(=O)N(C)Cc3ccccc3)cc2)c(C(N)=O)c1C | 31.3 | i | i
O=C(CSc1ncnc2c1oc1ccccc12)Nc1ccccc1F | i | nt | 43
COCCNC(=O)c1ccc2ccc(N(C)CC3CC3)n2c1 | i | i | i
